Test results published in PubChem BioAssay (NCI).
This is part of a sample that, as a whole, favours compounds with a hit. Of some 79,000 tested, about 15% had one in any assay. Values without a mark were called inactive. Calls of active or inactive are those of the source. Rule as the data show it: active = growth inhibition above about 70%; inactive = the rest.

Key:
[1] = NCI Yeast Anticancer Drug Screen. Data for the rad52 strain (AID 147);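 also: 0% = growth of vehicle-treated control cultures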; settings: S. cerevisiae rad52 mutant growth inhibition, active compounds read high
Procedure, shortened: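 Compounds are applied to a genetically defined yeast strain lacking normal DNA damage repair, and inhibition of growth is expressed relative to cultures given vehicle only.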

[2] = NCI Yeast Anticancer Drug Screen. Data for the wt1 strain (AID 149);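 also: 0% = growth of vehicle-treated wt1 cultures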; settings: S. cerevisiae wt1 strain (SPY 50644) growth inhibition, active compounds read high
Procedure, shortened: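 Each compound is tested on wt1 yeast and the loss of growth versus vehicle gives the inhibition value.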

[3] = NCI Yeast Anticancer Drug Screen. Data for the rad50EPP+ strain (AID 151);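 also: 0% = growth of vehicle-treated control cultures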; settings: S. cerevisiae rad50 mutant strain, active compounds read high
Procedure, shortened: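 Compounds were applied to the rad50EPP+ yeast strain, which bears a defined DNA repair alteration, and growth inhibition was determined relative to vehicle-treated cultures.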

[4] = NCI Yeast Anticancer Drug Screen. Data for the mgt1 strain (AID 153); settings: S. cerevisiae mgt1 mutant growth inhibition, active compounds read high
Procedure, shortened: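 Strain: mgt1 yeast, one of a set carrying defined DNA damage repair or cell cycle control alterations. Compound-treated growth compared with vehicle.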

[5] = NCI Yeast Anticancer Drug Screen. Data for the rad50 strain (AID 155);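 also: 0% = growth of vehicle-only cultures of the same strain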; settings: S. cerevisiae rad50 strain growth inhibition, active compounds read high
Procedure, shortened: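 Vehicle-treated cultures provide the reference for the growth inhibition reported for compound-exposed, repair-deficient yeast.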

[6] = NCI Yeast Anticancer Drug Screen. Data for the mec2-1 strain (AID 157); settings: S. cerevisiae mec2-1 strain, active compounds read high
Procedure, shortened: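 Strain: mec2-1 (DNA repair/cell cycle alteration). Compound exposure, then growth measured; inhibition expressed relative to vehicle.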

[7] = NCI Yeast Anticancer Drug Screen. Data for the rad14 strain (AID 159);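 also: 0% = growth of vehicle-treated control cultures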; settings: S. cerevisiae rad14 strain growth inhibition, active compounds read high
Procedure, shortened: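 Inhibition of growth is reported for a repair-deficient yeast mutant following compound treatment, calculated relative to cultures that received vehicle.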

[8] = NCI Yeast Anticancer Drug Screen. Data for the sgs1 mgt1 strain (AID 161);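 also: 0% = growth of cultures given vehicle only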; settings: S. cerevisiae sgs1 mgt1 strain, active compounds read high
Procedure, shortened: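 Mutant yeast exposed to compound; growth scored against vehicle-only wells.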

[9] = NCI Yeast Anticancer Drug Screen. Data for the CLN2oe strain (AID 163);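 also: 0% = growth of vehicle-only control cultures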; settings: S. cerevisiae CLN2oe strain, active compounds read high
Procedure, shortened: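 Growth of a genetically modified yeast strain is measured after compound exposure and compared with cultures given vehicle alone.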

[10] = NCI Yeast Anticancer Drug Screen. Data for the cln2 rad14 strain (AID 165);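 also: 0% = growth equal to vehicle treated cultures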; settings: S. cerevisiae cln2 rad14 strain, active compounds read high
Procedure, shortened: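 Compounds are applied to the cln2 rad14 yeast strain, and growth is then compared with that of vehicle-treated cultures to give inhibition.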

[11] = NCI Yeast Anticancer Drug Screen. Data for the bub3 strain (AID 167); settings: S. cerevisiae bub3 mutant strain, active compounds read high
Procedure, shortened: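 Mutant yeast screening strain plus compound; vehicle-treated cultures serve as the 0% inhibition reference.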

[12] = NCI Yeast Anticancer Drug Screen. Data for the wt2 strain (AID 169); settings: S. cerevisiae wt2 strain growth inhibition, active compounds read high
Procedure, shortened: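 This strain belongs to a panel of yeast strains with defined genetic alterations in DNA damage repair or cell cycle control. Compounds are applied, and growth inhibition is measured against vehicle-treated cultures.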

[13] = NCI Yeast Anticancer Drug Screen. Data for the sgs1 strain (AID 173);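 also: 0% = growth of vehicle-only control cultures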; settings: S. cerevisiae sgs1 mutant, active compounds read high
Procedure, shortened: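 Growth of a yeast strain bearing a defined genetic alteration is measured after compound treatment. Inhibition is expressed relative to vehicle-only controls.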

[14] = NCI Yeast Anticancer Drug Screen. Data for the mlh1 rad18 strain (AID 175); settings: S. cerevisiae mlh1 rad18 strain growth inhibition, active compounds read high
Procedure, shortened: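 Read-out is yeast growth inhibition, calculated against vehicle-only controls. The compound was applied to a strain engineered with DNA damage repair alterations.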

[15] = NCI Yeast Anticancer Drug Screen. Data for the rad18 strain (AID 177); settings: S. cerevisiae rad18 mutant growth inhibition, active compounds read high
Procedure, shortened: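 Growth of the mutant yeast strain after compound exposure, normalised to vehicle-only cultures.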

[16] = at 5.0 µM (retest, dose inferred, filed as 0.5)
[17] = at 50.0 µM (retest, dose inferred, filed as 5.0)

Question: Which results are given for `O=C(NCCCCNCCCNC(=O)c1cc(-c2ccccc2)nc2ccccc12)c1cc(-c2ccccc2)nc2ccccc12`?
Answer: growth inhibition ([1]; at 1.2 µM): -1%; growth inhibition ([1]; at 3.7 µM): -1%; growth inhibition ([1]; at 11.0 µM): -3%; growth inhibition ([1]; at 33.0 µM): 40%; growth inhibition ([1]; at 100.0 µM): 92% (active); growth inhibition ([2]; at 1.2 µM): 6%; growth inhibition ([2]; at 3.7 µM): 2%; growth inhibition ([2]; at 11.0 µM): 2%; growth inhibition ([2]; at 33.0 µM): 5%; growth inhibition ([2]; at 100.0 µM): 91% (active); growth inhibition ([3]; at 1.2 µM): 1%; growth inhibition ([3]; at 3.7 µM): 4%; growth inhibition ([3]; at 11.0 µM): 12%; growth inhibition ([3]; at 33.0 µM): 32%; growth inhibition ([3]; at 100.0 µM): 91% (active); growth inhibition ([4]; at 1.2 µM): 2%; growth inhibition ([4]; at 3.7 µM): 2%; growth inhibition ([4]; at 11.0 µM): -1%; growth inhibition ([4]; at 33.0 µM): 59%; growth inhibition ([4]; at 100.0 µM): 94% (active); growth inhibition ([5]; at 1.2 µM): -5%; growth inhibition ([5]; at 3.7 µM): -5%; growth inhibition [5, 16]: -29%; growth inhibition ([5]; at 11.0 µM): -3%; growth inhibition ([5]; at 33.0 µM): 81% (active); growth inhibition [5, 17]: 97% (active); growth inhibition ([5]; at 50.0 µM): 97% (active); growth inhibition ([5]; at 100.0 µM): 92% (active); growth inhibition ([6]; at 1.2 µM): -1%; growth inhibition ([6]; at 3.7 µM): -3%; growth inhibition [6, 16]: -15%; growth inhibition ([6]; at 11.0 µM): -4%; growth inhibition ([6]; at 33.0 µM): 56%; growth inhibition [6, 17]: 59%; growth inhibition ([6]; at 50.0 µM): 97.3% (active); growth inhibition ([6]; at 100.0 µM): 94% (active); growth inhibition ([7]; at 1.2 µM): 0%; growth inhibition ([7]; at 3.7 µM): -2%; growth inhibition ([7]; at 11.0 µM): 1%; growth inhibition ([7]; at 33.0 µM): 96% (active); growth inhibition ([7]; at 100.0 µM): 94% (active); growth inhibition [8, 16]: -16%; growth inhibition [8, 17]: 58%; growth inhibition ([8]; at 50.0 µM): 97.5% (active); growth inhibition ([9]; at 1.2 µM): 1%; growth inhibition ([9]; at 3.7 µM): -1%; growth inhibition ([9]; at 11.0 µM): -1%; growth inhibition ([9]; at 33.0 µM): 43%; growth inhibition ([9]; at 100.0 µM): 91% (active); growth inhibition [10, 16]: 40%; growth inhibition [10, 17]: 55%; growth inhibition ([10]; at 50.0 µM): 97.6% (active); growth inhibition ([11]; at 1.2 µM): -2%; growth inhibition ([11]; at 3.7 µM): -1%; growth inhibition [11, 16]: -8%; growth inhibition ([11]; at 11.0 µM): -2%; growth inhibition ([11]; at 33.0 µM): 50%; growth inhibition [11, 17]: 65%; growth inhibition ([11]; at 50.0 µM): 97.2% (active); growth inhibition ([11]; at 100.0 µM): 92% (active); growth inhibition ([12]; at 1.2 µM): 2%; growth inhibition ([12]; at 3.7 µM): -1%; growth inhibition ([12]; at 11.0 µM): -2%; growth inhibition ([12]; at 33.0 µM): 20%; growth inhibition ([12]; at 100.0 µM): 93% (active); growth inhibition ([13]; at 1.2 µM): 0%; growth inhibition ([13]; at 3.7 µM): 0%; growth inhibition ([13]; at 11.0 µM): 1%; growth inhibition ([13]; at 33.0 µM): 33%; growth inhibition ([13]; at 100.0 µM): 93% (active); growth inhibition [14, 16]: -13%; growth inhibition [14, 17]: 92% (active); growth inhibition ([14]; at 50.0 µM): 39.5%; growth inhibition ([15]; at 1.2 µM): 0%; growth inhibition ([15]; at 3.7 µM): -1%; growth inhibition ([15]; at 11.0 µM): -1%; growth inhibition ([15]; at 33.0 µM): 89% (active); growth inhibition ([15]; at 100.0 µM): 91% (active)

Question: Which growth inhibition ([1]; at 1.2 µM) does the source give for `CC(=O)OC1CCC2(C)C(=CCC3C4CCC5(OC6CC(C)CN(C(C)=O)C6C5C)C(C)=C4C(=O)C32)C1` (stereo not drawn) here?
Answer: The growth inhibition was 18%.

Question: What about the growth inhibition ([1]; at 3.7 µM) of the same molecule?
Answer: The growth inhibition was 12%.

Question: What about the growth inhibition ([1]; at 11.0 µM) of the same molecule?
Answer: Its growth inhibition is 57%.

Question: What about the growth inhibition ([1]; at 33.0 µM) of the same molecule?
Answer: Its growth inhibition is 97% (active).

Question: And the growth inhibition ([1]; at 100.0 µM)?
Answer: Its growth inhibition is 96% (active).

Question: And the growth inhibition ([2]; at 1.2 µM)?
Answer: The growth inhibition was 2%.

Question: And the growth inhibition ([2]; at 3.7 µM)?
Answer: The growth inhibition was 2%.

Question: What about the growth inhibition ([2]; at 11.0 µM) of the same molecule?
Answer: The growth inhibition was 28%.

Question: What about the growth inhibition ([2]; at 33.0 µM) of the same molecule?
Answer: Its growth inhibition is 97% (active).

Question: What about the growth inhibition ([2]; at 100.0 µM) of the same molecule?
Answer: The growth inhibition was 94% (active).

Question: What about the growth inhibition ([3]; at 1.2 µM) of the same molecule?
Answer: Its growth inhibition is -39%.

Question: And the growth inhibition ([3]; at 3.7 µM)?
Answer: The growth inhibition was -28%.

Question: What about the growth inhibition ([3]; at 11.0 µM) of the same molecule?
Answer: Its growth inhibition is -7%.

Question: What about the growth inhibition ([3]; at 33.0 µM) of the same molecule?
Answer: Its growth inhibition is 6%.

Question: What about the growth inhibition ([3]; at 100.0 µM) of the same molecule?
Answer: Its growth inhibition is -1%.

Question: What about the growth inhibition ([4]; at 1.2 µM) of the same molecule?
Answer: Its growth inhibition is -26%.

Question: And the growth inhibition ([4]; at 3.7 µM)?
Answer: Its growth inhibition is -30%.

Question: What about the growth inhibition ([4]; at 11.0 µM) of the same molecule?
Answer: The growth inhibition was 61%.

Question: And the growth inhibition ([4]; at 33.0 µM)?
Answer: The growth inhibition was 97% (active).

Question: And the growth inhibition ([4]; at 100.0 µM)?
Answer: The growth inhibition was 96% (active).

Question: And the growth inhibition ([5]; at 1.2 µM)?
Answer: The growth inhibition was -49%.

Question: And the growth inhibition ([5]; at 3.7 µM)?
Answer: Its growth inhibition is -31%.

Question: What about the growth inhibition [5, 16] of the same molecule?
Answer: The growth inhibition was 0%.

Question: What about the growth inhibition ([5]; at 11.0 µM) of the same molecule?
Answer: The growth inhibition was 61%.

Question: What about the growth inhibition ([5]; at 33.0 µM) of the same molecule?
Answer: Its growth inhibition is 94% (active).

Question: What about the growth inhibition [5, 17] of the same molecule?
Answer: Its growth inhibition is 96% (active).

Question: And the growth inhibition ([5]; at 50.0 µM)?
Answer: The growth inhibition was 83.2% (active).

Question: And the growth inhibition ([5]; at 100.0 µM)?
Answer: The growth inhibition was 95% (active).

Question: And the growth inhibition ([6]; at 1.2 µM)?
Answer: Its growth inhibition is -32%.

Question: And the growth inhibition ([6]; at 3.7 µM)?
Answer: Its growth inhibition is -32%.
